High-throughput results as filed in PubChem.
These entries were drawn from the full list.
aSyn 5UTR act: Activators via SNCA 5'UTR binding, MLPCN; alpha-synuclein 5'UTR reporter, activators screen; activity score, % (tested at 7.5 µM), hits read low; hit rate 7.1% among 300,000; AID 1814; in the data active = activity score below about -60%
* marks the source's active call; other numbers are inactive results.

SMILES	aSyn 5UTR act
C#CCN1C(=O)S/C(=C/c2cc(C)n(CC)c2C)C1=O	-193*
O=C(N=Nc1c(O)[nH]c2ccccc12)c1ccco1	-170*
N#Cc1c(NC(=O)CCCC(=O)O)sc2c1CCCCC2	90
CCC(CC)c1nnc(NC(=O)c2ccc3c(c2)OCO3)s1	-169*
CCN(CC)c1ccc2c(-c3ccc(S(=O)(=O)O)cc3S(=O)(=O)[O-])c3ccc(=[N+](CC)CC)cc-3oc2c1	80
COc1ccc(-c2noc(-c3ccccc3Cl)n2)cc1OC	-180*
O=C(Nc1ccccc1)c1ccc(CSc2ncccn2)cc1	-95*
Cc1ccc(N/N=C/c2ccc(N3CCOCC3)cc2)cc1C	-96*
Cc1ccc(CSCC(=O)Nc2ccccc2C(=O)O)cc1	-94*
Cc1ccc(/C=N/NC(=O)Cc2ccc(Cl)cc2)c(O)c1	66
O=C(COC(=O)Cn1cnc2ccccc21)Nc1cc2c(cc1Cl)C(=O)c1ccccc1C2=O	-162*
Cn1ccsc1=NC(=O)c1cccc(OC(F)F)c1	-128*
COc1cccc(C(=O)Nc2nc(C)cs2)c1	-142*
CCOc1ccc(NC(=S)NC(=O)c2c(Br)cnn2C)c([N+](=O)[O-])c1	-115*
COCCCN(C(C)=O)c1nc(-c2ccc(OC)cc2)cs1	-105*
Cc1cc(C(=O)Nc2cccc(-c3ccc(N4CCOCC4)nn3)c2)ccc1[N+](=O)[O-]	-110*
Cc1ccc(CSc2nc3ccncc3[nH]2)cc1	73
CCOC(=O)C/C(=N\Nc1ncnc2ccccc12)c1ccccc1	-139*
Oc1ccc(/C=C/c2cnccn2)cc1	-171*
COc1ccc(/C=C/C(=O)c2cc(F)ccc2OC(=O)c2ccccc2OC)cc1OC	68
CN(C)/C=C/C(=O)/C=C/c1ccc(Cl)cc1	-180*
CCCCOc1ccc(-c2ncc(N)cn2)cc1	-95*
CCOc1cc(/C=C2/SC(=S)N(C)C2=O)ccc1Oc1ccc([N+](=O)[O-])cc1[N+](=O)[O-]	-62*
Cn1ccsc1=NC(=O)c1ccc(Cl)cc1	-197*
Cc1ccc(Cn2cccc(-c3nc4ccccc4s3)c2=O)cc1	-194*
SMILES	aSyn 5UTR act
Cc1ccc(O)c(NC(=O)c2noc(C(C)C)c2[N+](=O)[O-])c1	-86*
Cc1ccc(N2CCN(C(=O)c3cc(C(=O)c4ccccc4C)c[nH]3)CC2)c(C)c1	58
Cc1ccc(NCCC(=O)c2cccs2)cc1Cl	-87*
Cc1ccc(Nc2nc(NCCO)c3ccccc3n2)cc1C	-76*
CC1CCN(c2ccc(NC(=O)c3cccnc3)cc2)CC1	-149*
O=c1c(-c2cnn(-c3ccccc3)c2)coc2cc(O)ccc12	-156*
CC(=O)c1c(C)[nH]c(C(=O)Nc2ccc(C)c(C)c2)c1C	-88*
c1ccc(OCCSc2nnnn2-c2ccccc2)cc1	-86*
Oc1ccccc1N1CCN(c2ccc3ccccc3n2)CC1	-138*
N/C(=N\c1nc2c(c(=O)[nH]1)CCC2)Nc1cccc2ccccc12	-71*
Cn1ccsc1=NC(=O)c1ccc(S(=O)(=O)C(F)F)cc1	-96*
CC(C)C[C@@H](CSc1ccc(Br)cc1)N1CCN(C)CCC1=O	-141*
Fc1cccc2sc(Nc3nnc(-c4ccccc4)o3)nc12	-90*
CCN(CC)c1ccc(C=Nc2ccc(N(C)C)cc2)c(O)c1	-83*
CCCOc1ccc(C(=O)Nc2ccc(C)cc2[N+](=O)[O-])cc1	-72*
CCS(=O)(=O)N1Cc2ccccc2CC1C(=O)Nc1nc2c(C)cccc2s1 (stereo not drawn)	-69*
CN(C)c1ccc(-c2nnc(SCC3CCCO3)n2C)cc1 (stereo not drawn)	-89*
COc1ccc(Nc2nc(C)cc(C)n2)cc1Cl	-114*
O=C(COc1ccc(Br)cc1CO)Nc1ccccc1	-107*
Cc1cccc(-c2nnc3n2N=C(c2ccccc2)CS3)c1	63
COc1ccc(Nc2nc(N3CCCC3)nc3ccccc23)c(OC)c1	-81*
O=C(Nc1ccccc1)Nc1ccc(Nc2ccccc2)cc1	-111*
COc1ccc(-n2nc3ccccc3n2)cc1	-93*
Cc1c(C(=O)O)cnc2cc(-c3ccc(Cl)cc3)nn12	-71*
Cc1nc2ccccc2c(=O)n1/N=C/c1ccc([N+](=O)[O-])o1	-64*
SMILES	aSyn 5UTR act
COc1ccc(C2CC2/C(=N/OC(=O)c2cccs2)c2ccccc2)cc1 (stereo not drawn)	-153*
COC(=O)c1ccc(NC(=O)c2cc3sccc3n2C)cc1	-79*
Clc1c(-c2ccccc2)nnn1-c1ccccc1	-65*
CC(=O)Oc1c(-c2ccc(Br)o2)oc2ccccc2c1=O	-66*
C/C(=N\NC(=O)c1c(Cl)cnn1C)c1ccc(NC(=O)c2ccc(Br)o2)cc1	-116*
Clc1ccc(-c2csc(N3CCCCCC3)n2)cc1	-85*
CCc1nc(SCC#N)c(C#N)cc1C	69
COc1ccc(NC(=O)Nc2cccc(OC)c2)cc1	-134*
O=C(O)c1ccc(N/N=C/c2ccc(C(F)(F)F)cc2)cc1	61
S=C(Nc1ccccc1)Nc1cccc(Cl)c1Cl	-67*
O=C(N=C1c2ccccc2CN1c1ccc(F)cc1)c1ccc(Cl)nc1	-94*
O=Cc1cc(N=Nc2ccccc2Cl)ccc1O	-111*
COCCn1c(=O)[nH]c2cc(C(=O)Nc3cccc(F)c3)ccc2c1=O	-113*
O=C(/C=C/c1ccco1)Nc1ccc2c(c1)OCO2	-188*
O=C(Nc1ccc2oc(-c3ccc4ccccc4c3)nc2c1)c1ccc2c(c1)OCCO2	-113*
CCCn1nnc(NC(=O)c2cccc(Cl)c2)n1	-64*
CC1CCCCN1C(=S)NCCc1ccccc1 (stereo not drawn)	-93*
Cn1cccc1C(=O)OCc1cc(Cl)cc2c1OCOC2	-80*
Cc1cnc(C(=O)Nc2nnc(C3CC3)s2)cn1	-97*
Oc1c(C2=NCCNC(C(F)(F)F)=C2)ccc2ccccc12	-193*
Nc1nc(Cl)nc2ccc(Br)cc12	-123*
CCCNC(=O)c1ccccc1NC(=O)c1ccc2c(c1)NC(=O)C(C)S2 (stereo not drawn)	-96*
CSc1ccc2c(c1)N(CCC1CCCCN1C)c1ccccc1S2 (stereo not drawn)	110
Cc1ccc(C(=O)Nc2cccc(C(=O)N3CCN(C)CC3)c2)cc1	-98*
COc1ccc(C(=O)/C=C/C(=O)N(CC(=O)NC2CCCCC2)CC2CCCO2)c(O)c1 (stereo not drawn)	73
SMILES	aSyn 5UTR act
CC(C)CNc1nc(N)c([N+](=O)[O-])c(NCC2CCCO2)n1 (stereo not drawn)	51
O=C(Nc1ccc2c(c1)OCO2)N1CCN(c2ncc(C(F)(F)F)cc2Cl)CC1	-104*
CCOC(=O)c1sc(=NC(=O)c2ccccc2)n(C)c1C	-134*
COc1cccc(Cn2c(=O)oc3ccccc32)c1	-77*
COc1cccc(-c2nnc(-c3ccco3)o2)c1	-147*
Cc1ccc(Cn2ccc(=O)c(OCc3ccccc3)c2C)cc1	-110*
O=C(c1nn2c(C(F)(F)F)cc(-c3ccco3)nc2c1Br)N1CCCc2ccccc21	93
O=C(/C=C\c1ccco1)NC(=S)Nc1ccccc1O	-74*
CCCCCOc1ccc(CSc2n[nH]c(C)n2)cc1	-171*
COc1ccc(NC(=O)c2cc3ccccc3[nH]2)cc1	-228*
